Measurements taken from the supplement of paper PMC4466140.

Experiments:
Assay in all cases: SPOT peptide array binding signal intensity (averaged, normalized) (arbitrary units (background-subtracted, floor 0; scale differs between SH3 domains)); higher = stronger binding of the SH3 domain to the peptide
AgAbp1 = molecular target: AgAbp1
In short: (§1)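 SH3 domains from four yeast species were expressed as GST fusions in E. coli BL21(DE3) and purified on glutathione Sepharose. Each was incubated at 10 μg/ml overnight at 4°C in TBS-based blocking buffer on cellulose membranes bearing synthetic 15-mer peptides, in which serines replaced cysteines. Bound protein was detected with anti-GST antibody, an HRP anti-mouse secondary and luminol, then imaged and quantified with Genespotter. The binding signal is the normalized, background-subtracted spot intensity averaged over replicates, in arbitrary units that are not the same from one domain to another.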

AgBbc1 = molecular target: AgBbc1
In short: as §1

AgBem1-D1 = molecular target: AgBem1-D1
In short: as §1

AgBzz1-D1 = molecular target: AgBzz1-D1
In short: as §1

AgBzz1-D2 = molecular target: AgBzz1-D2
In short: as §1

AgCyk3 = molecular target: AgCyk3
In short: as §1

AgFus1 = molecular target: AgFus1
In short: as §1

AgHof1 = molecular target: AgHof1
In short: as §1

AgHse1 = molecular target: AgHse1
In short: as §1

AgLsb1 = molecular target: AgLsb1
In short: as §1

AgLsb4 = molecular target: AgLsb4
In short: as §1

AgMyo5 = molecular target: AgMyo5
In short: as §1

AgNbp2 = molecular target: AgNbp2
In short: as §1

AgRvs167 = molecular target: AgRvs167
In short: as §1

AgSho1 = molecular target: AgSho1
In short: as §1

AgSla1-D1-D2 = molecular target: AgSla1-D1-D2
In short: as §1

AgSla1-D3 = molecular target: AgSla1-D3
In short: as §1

CaAbp1-D1 = molecular target: CaAbp1-D1
In short: as §1

CaAbp1-D2 = molecular target: CaAbp1-D2
In short: as §1

CaBbc1 = molecular target: CaBbc1
In short: as §1

CaBem1-D1 = molecular target: CaBem1-D1
In short: as §1

CaBzz1-D1 = molecular target: CaBzz1-D1
In short: as §1

CaBzz1-D2 = molecular target: CaBzz1-D2
In short: as §1

CaCyk3 = molecular target: CaCyk3
In short: as §1

CaFus1 = molecular target: CaFus1
In short: as §1

CaHof1 = molecular target: CaHof1
In short: as §1

CaHse1 = molecular target: CaHse1
In short: as §1

CaLsb1 = molecular target: CaLsb1
In short: as §1

CaLsb4 = molecular target: CaLsb4
In short: as §1

CaMyo5 = molecular target: CaMyo5
In short: as §1

CaNbp2 = molecular target: CaNbp2
In short: as §1

CaRvs167 = molecular target: CaRvs167
In short: as §1

CaRvs167-3 = molecular target: CaRvs167-3
In short: as §1

CaSho1 = molecular target: CaSho1
In short: as §1

CaSla1-D1-D2 = molecular target: CaSla1-D1-D2
In short: as §1

CaSla1-D3 = molecular target: CaSla1-D3
In short: as §1

ScAbp1 = molecular target: ScAbp1
In short: as §1

ScBbc1 = molecular target: ScBbc1
In short: as §1

ScBem1-D1 = molecular target: ScBem1-D1
In short: as §1

ScBzz1-D1 = molecular target: ScBzz1-D1
In short: as §1

ScBzz1-D2 = molecular target: ScBzz1-D2
In short: as §1

ScCyk3 = molecular target: ScCyk3
In short: as §1

ScFus1 = molecular target: ScFus1
In short: as §1

ScHof1 = molecular target: ScHof1
In short: as §1

ScHse1 = molecular target: ScHse1
In short: as §1

ScLsb1 = molecular target: ScLsb1
In short: as §1

ScLsb2 = molecular target: ScLsb2
In short: as §1

ScLsb3 = molecular target: ScLsb3
In short: as §1

ScLsb4 = molecular target: ScLsb4
In short: as §1

ScMyo3 = molecular target: ScMyo3
In short: as §1

ScMyo5 = molecular target: ScMyo5
In short: as §1

ScNbp2 = molecular target: ScNbp2
In short: as §1

ScPex13 = molecular target: ScPex13
In short: as §1

ScRvs167 = molecular target: ScRvs167
In short: as §1

ScSho1 = molecular target: ScSho1
In short: as §1

ScSla1-D1-D2 = molecular target: ScSla1-D1-D2
In short: as §1

ScSla1-D3 = molecular target: ScSla1-D3
In short: as §1

SpAbp1-D1 = molecular target: SpAbp1-D1
In short: as §1

SpBbc1 = molecular target: SpBbc1
In short: as §1

SpBzz1-D1 = molecular target: SpBzz1-D1
In short: as §1

SpBzz1-D2 = molecular target: SpBzz1-D2
In short: as §1

SpCyk3 = molecular target: SpCyk3
In short: as §1

SpHof1 = molecular target: SpHof1
In short: as §1

SpHof1-2 = molecular target: SpHof1-2
In short: as §1

SpHof1-3 = molecular target: SpHof1-3
In short: as §1

SpHse1 = molecular target: SpHse1
In short: as §1

SpLsb1 = molecular target: SpLsb1
In short: as §1

SpLsb4 = molecular target: SpLsb4
In short: as §1

SpMyo1 = molecular target: SpMyo1
In short: as §1

SpNbp2 = molecular target: SpNbp2
In short: as §1

SpPex13 = molecular target: SpPex13
In short: as §1

SpRvs167 = molecular target: SpRvs167
In short: as §1

SpSla1-D1-D2 = molecular target: SpSla1-D1-D2
In short: as §1

SpSla1-D3 = molecular target: SpSla1-D3
In short: as §1

Binder: YSRKKLPVVLSKMTL
- SPOT peptide array binding signal intensity (AgAbp1): 68
- SPOT peptide array binding signal intensity (AgBbc1): 21.5
- SPOT peptide array binding signal intensity (AgBem1-D1): 45.5
- SPOT peptide array binding signal intensity (AgBzz1-D1): 82.5
- SPOT peptide array binding signal intensity (AgBzz1-D2): 43.5
- SPOT peptide array binding signal intensity (AgCyk3): 3
- SPOT peptide array binding signal intensity (AgFus1): 109
- SPOT peptide array binding signal intensity (AgHof1): 28.8
- SPOT peptide array binding signal intensity (AgHse1): 126
- SPOT peptide array binding signal intensity (AgLsb1): 223
- SPOT peptide array binding signal intensity (AgLsb4): 12
- SPOT peptide array binding signal intensity (AgMyo5): 3.25
- SPOT peptide array binding signal intensity (AgNbp2): 48.5
- SPOT peptide array binding signal intensity (AgRvs167): 3.5
- SPOT peptide array binding signal intensity (AgSho1): 190
- SPOT peptide array binding signal intensity (AgSla1-D1-D2): 57
- SPOT peptide array binding signal intensity (AgSla1-D3): 14.5
- SPOT peptide array binding signal intensity (CaAbp1-D1): 444
- SPOT peptide array binding signal intensity (CaAbp1-D2): 126
- SPOT peptide array binding signal intensity (CaBbc1): 15.8
- SPOT peptide array binding signal intensity (CaBem1-D1): 35.5
- SPOT peptide array binding signal intensity (CaBzz1-D1): 197
- SPOT peptide array binding signal intensity (CaBzz1-D2): 92.2
- SPOT peptide array binding signal intensity (CaCyk3): 8
- SPOT peptide array binding signal intensity (CaFus1): 166
- SPOT peptide array binding signal intensity (CaHof1): 2
- SPOT peptide array binding signal intensity (CaHse1): 17.2
- SPOT peptide array binding signal intensity (CaLsb1): 16
- SPOT peptide array binding signal intensity (CaLsb4): 25.5
- SPOT peptide array binding signal intensity (CaMyo5): 4.75
- SPOT peptide array binding signal intensity (CaNbp2): 143
- SPOT peptide array binding signal intensity (CaRvs167): 16.7
- SPOT peptide array binding signal intensity (CaRvs167-3): 11.5
- SPOT peptide array binding signal intensity (CaSho1): 131
- SPOT peptide array binding signal intensity (CaSla1-D1-D2): 264
- SPOT peptide array binding signal intensity (CaSla1-D3): 131
- SPOT peptide array binding signal intensity (ScAbp1): 108
- SPOT peptide array binding signal intensity (ScBbc1): 11
- SPOT peptide array binding signal intensity (ScBem1-D1): 31
- SPOT peptide array binding signal intensity (ScBzz1-D1): 67.5
- SPOT peptide array binding signal intensity (ScBzz1-D2): 75
- SPOT peptide array binding signal intensity (ScCyk3): 9
- SPOT peptide array binding signal intensity (ScFus1): 108
- SPOT peptide array binding signal intensity (ScHof1): 4.5
- SPOT peptide array binding signal intensity (ScHse1): 370
- SPOT peptide array binding signal intensity (ScLsb1): 191
- SPOT peptide array binding signal intensity (ScLsb2): 1100
- SPOT peptide array binding signal intensity (ScLsb3): 24.5
- SPOT peptide array binding signal intensity (ScLsb4): 12.5
- SPOT peptide array binding signal intensity (ScMyo3): 6
- SPOT peptide array binding signal intensity (ScMyo5): 6
- SPOT peptide array binding signal intensity (ScNbp2): 95
- SPOT peptide array binding signal intensity (ScPex13): 150
- SPOT peptide array binding signal intensity (ScRvs167): 8.33
- SPOT peptide array binding signal intensity (ScSho1): 2450
- SPOT peptide array binding signal intensity (ScSla1-D1-D2): 300
- SPOT peptide array binding signal intensity (ScSla1-D3): 53.2
- SPOT peptide array binding signal intensity (SpAbp1-D1): 243
- SPOT peptide array binding signal intensity (SpBbc1): 3
- SPOT peptide array binding signal intensity (SpBzz1-D1): 137
- SPOT peptide array binding signal intensity (SpBzz1-D2): 1.5
- SPOT peptide array binding signal intensity (SpCyk3): 4
- SPOT peptide array binding signal intensity (SpHof1): 76.8
- SPOT peptide array binding signal intensity (SpHof1-2): 27.2
- SPOT peptide array binding signal intensity (SpHof1-3): 295
- SPOT peptide array binding signal intensity (SpHse1): 77.8
- SPOT peptide array binding signal intensity (SpLsb1): 48
- SPOT peptide array binding signal intensity (SpLsb4): 40.5
- SPOT peptide array binding signal intensity (SpMyo1): 6
- SPOT peptide array binding signal intensity (SpNbp2): 49.5
- SPOT peptide array binding signal intensity (SpPex13): 53
- SPOT peptide array binding signal intensity (SpRvs167): 8.67
- SPOT peptide array binding signal intensity (SpSla1-D1-D2): 11.5
- SPOT peptide array binding signal intensity (SpSla1-D3): 41.5

Binder: LLRRTIPKRPFYHVL
- SPOT peptide array binding signal intensity (AgAbp1): 66.5
- SPOT peptide array binding signal intensity (AgBbc1): 73.8
- SPOT peptide array binding signal intensity (AgBem1-D1): 44.5
- SPOT peptide array binding signal intensity (AgBzz1-D1): 13
- SPOT peptide array binding signal intensity (AgBzz1-D2): 200
- SPOT peptide array binding signal intensity (AgCyk3): ≤ 0
- SPOT peptide array binding signal intensity (AgFus1): 295
- SPOT peptide array binding signal intensity (AgHof1): 11.5
- SPOT peptide array binding signal intensity (AgHse1): 828
- SPOT peptide array binding signal intensity (AgLsb1): 1
- SPOT peptide array binding signal intensity (AgLsb4): 79
- SPOT peptide array binding signal intensity (AgMyo5): ≤ 0
- SPOT peptide array binding signal intensity (AgNbp2): 121
- SPOT peptide array binding signal intensity (AgRvs167): 4.5
- SPOT peptide array binding signal intensity (AgSho1): 59
- SPOT peptide array binding signal intensity (AgSla1-D1-D2): 108
- SPOT peptide array binding signal intensity (AgSla1-D3): 0.5
- SPOT peptide array binding signal intensity (CaAbp1-D1): 604
- SPOT peptide array binding signal intensity (CaAbp1-D2): 775
- SPOT peptide array binding signal intensity (CaBbc1): 427
- SPOT peptide array binding signal intensity (CaBem1-D1): 8.5
- SPOT peptide array binding signal intensity (CaBzz1-D1): 71.5
- SPOT peptide array binding signal intensity (CaBzz1-D2): 39.5
- SPOT peptide array binding signal intensity (CaCyk3): 156
- SPOT peptide array binding signal intensity (CaFus1): 314
- SPOT peptide array binding signal intensity (CaHof1): 0.5
- SPOT peptide array binding signal intensity (CaHse1): 22
- SPOT peptide array binding signal intensity (CaLsb1): 0.5
- SPOT peptide array binding signal intensity (CaLsb4): 94.5
- SPOT peptide array binding signal intensity (CaMyo5): 0.5
